Reference: PubChem BioAssay
Activity calls are given as the source filed them. Unless noted, the rule behind the calls is not given here.

What was measured:
[1] = A549 cell viability effects, profiling panel, calcein-AM fluorescence, 48 h, basal (AID 1162); conditions: higher = more signal; note: test concentration not given here
[2] = adipocyte viability effects, profiling panel, cell-based, 3T3-L1 adipocytes, calcein-AM fluorescence, 48 h, basal (AID 1163); conditions: 3T3-L1 adipocytes viability, higher = more signal; note: test concentration not given here
[3] = HepG2 cell viability effects, profiling panel, calcein-AM fluorescence, 48 h, basal (AID 1164); conditions: higher = more signal; note: test concentration not given here
[4] = MM1S cell viability effects, profiling panel, calcein-AM fluorescence, 48 h, basal (AID 1165); conditions: higher = more signal;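 note: viability of MM1S multiple myeloma cells under basal unstimulated conditions; test concentration not given here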
[5] = basal RPMI8226 viability, no added stimulus, profiling panel, cell-based, calcein-AM fluorescence, 48 h, PK04 Diversity Set (AID 1166); conditions: RPMI8226 myeloma viability, higher = more signal;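 note: cells grown under basal conditions without added stimulus; test concentration not given here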
[6] = basal HepG2 mitochondrial membrane potential changes, profiling panel, cell-based, JC-1 fluorescence, 24 h, 100 nL compound (AID 1167); conditions: higher = more signal; note: test concentration not given here
[7] = basal 3T3-L1 adipocyte mitochondrial potential changes, profiling panel, cell-based, JC-1 fluorescence, 3T3-L1 adipocytes, 24 h, 100 nL compound (AID 1168); conditions: JC-1 mitochondrial fluorescence, higher = more signal, called active from +8 up or from −8 down; note: test concentration not given here
[8] = basal RPMI8226 mitochondrial membrane potential changes, profiling panel, cell-based, JC-1 fluorescence, 24 h, 100 nL compound (AID 1169); conditions: RPMI8226 myeloma, JC-1 mitochondrial potential fluorescence, higher = more signal; note: test concentration not given here
[9] = basal MM1S mitochondrial membrane potential changes, profiling panel, cell-based, JC-1 fluorescence, 24 h, 100 nL compound (AID 1170); conditions: higher = more signal; note: test concentration not given here
[10] = A549 lung cancer cell viability effects, profiling panel, resazurin fluorescence, 24 h, PK04 Diversity Set (AID 1171); conditions: higher = more signal, called active from +8 up or from −8 down; note: test concentration not given here
[11] = HepG2 liver cancer cell viability effects, profiling panel, resazurin fluorescence, 24 h, PK04 Diversity Set (AID 1172); conditions: higher = more signal; note: test concentration not given here
[12] = basal S. cerevisiae growth modulation, no modifier, primary screen, OD600, strain BY4716, 24 h, basal condition (AID 1173); conditions: OD600, 24 h, higher = more signal, called active from +8 up or from −8 down
[13] = MM1S myeloma cell viability, profiling panel, resazurin fluorescence, basal, 24 h, PK04 Diversity Set (AID 1174); conditions: higher = more signal, called active from +8 up or from −8 down;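 note: MM1S multiple myeloma cell line; test concentration not given here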
[14] = biological target: Dihydroorotate dehydrogenase (quinone), mitochondrial (Plasmodium falciparum (isolate 3D7)) (UniProt Q08210); assay: PfDHODH enzyme inhibitors, primary screen, biochemical, C-terminal His tag, absorbance 600 nm (AID 1175); conditions: DCIP absorbance 600 nm, higher = more signal, called active from +8 up or from −8 down;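 note: recombinant parasite enzyme with a five histidine tag at its C terminus; test concentration not given here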
[15] = P. aeruginosa biofilm formation inhibitors, primary screen, strain PAO1, LB-PBS medium, absorbance 600 nm (AID 1176); note: test concentration not given here; conditions: P. aeruginosa PAO1 growth/biofilm, A600, 12 h; higher = more signal
[16] = S. cerevisiae RM11-1a growth modifiers, primary screen, strain RM11-1a, OD600, basal, 24 h (AID 1177); conditions: OD600, 24 h, higher = more signal, called active from +8 up or from −8 down;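 note: cultures grown under basal conditions with no added stressor; test concentration not given here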
[17] = E. coli acrAB mutant growth effects, primary screen, E. coli filamentation inducers, strain DRC39, OD650, 24 h (AID 1178); conditions: higher = more signal, called active from +8 up or from −8 down;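 note: growth measured as culture turbidity by optical density at 650 nm; test concentration not given here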
[18] = E. coli acrAB mutant growth effects, primary screen, E. coli filamentation inducers, strain DRC39, OD650, 48 h (AID 1179);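 note: screen aims at cell division blockers that make cells filament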; conditions: E. coli DRC39 delta-acrAB growth, higher = more signal, called active from +8 up or from −8 down
[19] = RPMI8226 myeloma cell viability, profiling panel, resazurin fluorescence, basal, 24 h, PK04 Diversity Set (AID 1180); conditions: higher = more signal;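 note: RPMI8826 multiple myeloma cell line at 5000 cells per well; test concentration not given here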
[20] = biological target: E3 ubiquitin-protein ligase XIAP (Homo sapiens) (UniProt P98170); assay: XIAP binders, primary screen, biophysical, small-molecule microarray, fluorescence 635 nm (AID 1181); conditions: small-molecule microarray binding, higher = more signal;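 note: score merges 667 nm emission and signal to noise over triplicate slides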
Chain of E3 ubiquitin-protein ligase XIAP (Homo sapiens) (P98170 whole entry, looked up): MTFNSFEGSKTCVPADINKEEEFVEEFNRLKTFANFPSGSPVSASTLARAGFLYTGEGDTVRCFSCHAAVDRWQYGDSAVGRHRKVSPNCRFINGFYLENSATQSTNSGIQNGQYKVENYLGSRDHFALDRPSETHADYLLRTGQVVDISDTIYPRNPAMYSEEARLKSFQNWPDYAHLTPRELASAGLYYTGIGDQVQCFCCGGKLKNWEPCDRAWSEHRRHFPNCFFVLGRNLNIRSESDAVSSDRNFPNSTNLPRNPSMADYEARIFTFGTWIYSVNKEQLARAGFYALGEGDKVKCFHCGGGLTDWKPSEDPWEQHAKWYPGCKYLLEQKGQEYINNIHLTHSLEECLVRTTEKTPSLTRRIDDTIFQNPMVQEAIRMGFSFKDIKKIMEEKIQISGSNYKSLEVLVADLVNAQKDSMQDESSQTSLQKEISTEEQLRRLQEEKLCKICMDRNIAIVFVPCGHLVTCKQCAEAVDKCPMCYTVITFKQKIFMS

Chain of Dihydroorotate dehydrogenase (quinone), mitochondrial (Plasmodium falciparum (isolate 3D7)) (Q08210 whole entry, looked up): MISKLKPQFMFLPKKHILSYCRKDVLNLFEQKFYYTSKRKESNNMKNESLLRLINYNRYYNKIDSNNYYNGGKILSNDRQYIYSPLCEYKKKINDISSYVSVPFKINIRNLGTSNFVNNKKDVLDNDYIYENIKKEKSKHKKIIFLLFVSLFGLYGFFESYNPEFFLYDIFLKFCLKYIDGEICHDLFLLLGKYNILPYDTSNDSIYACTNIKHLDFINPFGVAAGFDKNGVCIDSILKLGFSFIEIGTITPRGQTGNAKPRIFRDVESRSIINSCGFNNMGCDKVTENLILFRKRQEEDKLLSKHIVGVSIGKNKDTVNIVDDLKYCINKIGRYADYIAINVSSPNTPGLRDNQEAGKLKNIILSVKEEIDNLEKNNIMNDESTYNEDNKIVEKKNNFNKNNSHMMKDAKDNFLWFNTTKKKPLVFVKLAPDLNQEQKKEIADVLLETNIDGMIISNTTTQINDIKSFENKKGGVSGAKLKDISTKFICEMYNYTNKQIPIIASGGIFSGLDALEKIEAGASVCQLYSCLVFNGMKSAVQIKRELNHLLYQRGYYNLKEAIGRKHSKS

Structure (SMILES)	z-score [1]	z-score [2]	z-score [3]	z-score [4]	z-score [5]	z-score [6]	z-score [7]	z-score [8]	z-score [9]	z-score [10]	z-score [11]	z-score [12]	z-score [13]	composite z-score [14]	z-score [15]	z-score [16]	z-score [17]	z-score [18]	z-score [19]	composite z-score [20]
CCCNC(=O)[C@@]1(Sc2ccc(C)cc2)CC(=O)N(C2CCCCC2)[C@@H]1c1ccc(CO)cc1I	0.14	0.53	0.265	-2.15	-2.58	-0.478	-0.764 (inactive)	-0.503	-1.04	0.696 (inactive)	-0.0096	-1.07 (inactive)	0.0674 (inactive)	-0.198 (inactive)	0.627 (inactive)	-1.15 (inactive)	0.29 (inactive)	0.0883 (inactive)	-1.1	-0.321
CC(C)(C)OC(=O)CC[C@]12N=C(c3ccc(OCCCO)cc3)O[C@H]1c1ccccc1N(Cc1ccccc1)C2=O	0.413	0.709	0.909	-2.74	-4.27	0.0521	1.16 (inactive)	-1.2	-0.0831	1.66 (inactive)	0.851	0.342 (inactive)	-0.922 (inactive)	-0.316 (inactive)	0.95 (inactive)	2.29 (inactive)	1.1 (inactive)	0.124 (inactive)	-1.55	0.0968
CC(C)C[C@@H]1NC(=O)[C@@]23C(=O)N[C@@H](Cc4ccccc4)C2[C@H](C)[C@@]2(C)O[C@H]2C3/C=C/C/C=C\CNC(=O)[C@@H](C)NC1=O (stereo not given in full)	-0.366	0.718	-0.0346	0.761	-1.12	0.991	0.625 (inactive)	0.207	-0.342	1.16 (inactive)	0.833	-0.68 (inactive)	1.33 (inactive)	-0.401 (inactive)	-0.131 (inactive)	-1.08 (inactive)	1.65 (inactive)	0.209 (inactive)	1.01	-0.116
CN1C=C(C(=O)OCCS(C)(=O)=O)C(C(=O)OCCS(C)(=O)=O)=CC(c2ccc(CO)cc2)=CC1c1cccs1 (stereo not given)	0.574	-0.72	0.977	-1.43	-1.1	-0.963	-0.345 (inactive)	-0.627	0.0752	0.458 (inactive)	0.0449	-3.66 (inactive)	-0.727 (inactive)	-0.927 (inactive)	-0.566 (inactive)	-0.363 (inactive)	0.0198 (inactive)	-0.0834 (inactive)	0.0779	0.246
CN1C(=O)C2C=CC(C(O)c3cc(C(F)(F)F)cc(C(F)(F)F)c3)N(Nc3ccccc3)C2C1=O (stereo not given)	-1.53	-1.36	-0.78	-0.239	-0.683	-1.09	-0.551 (inactive)	-0.222	0.333	0.672 (inactive)	-0.0075	-2.64 (inactive)	-0.18 (inactive)	-0.274 (inactive)	0.214 (inactive)	-0.478 (inactive)	-0.732 (inactive)	-0.556 (inactive)	0.298	0.0641
Cc1cccc([C@H]2C[C@H]3C(I)=C[C@@H]2C(=O)[C@]32CO2)c1	-0.985	-0.176	-0.902	-3.19	-3.12	-1.45	0.224 (inactive)	-0.889	-0.753	-0.109 (inactive)	0.644	-10.5 (active)	-0.415 (inactive)	0.284 (inactive)	0.531 (inactive)	-0.639 (inactive)	-0.545 (inactive)	-1.15 (inactive)	0.305	0.49
C=CCN1C(=O)[C@@]2(O[C@@H](CCO)[C@H]([Si](C)(C)c3ccc(OC)cc3)[C@H]2C)c2cc(N3CCOC3=O)ccc21	-2.23	1.33	-4.75	-2.77	-4.38	-2.9	1.25 (inactive)	-1.08	-2.3	-3.36 (inactive)	-5.76	1.07 (inactive)	-8.77 (active)	1.58 (inactive)	0.519 (inactive)	4.47 (inactive)	0.891 (inactive)	0.231 (inactive)	-6.2	-0.0807
C=C[C@@H](OC)[C@H](OC(=O)Nc1ccc(SC)cc1)c1ccc(OCCO)cc1	-0.568	0.222	-0.587	-2.08	-1.56	-2.68	0.286 (inactive)	-0.151	-0.333	-0.285 (inactive)	-0.8	-0.88 (inactive)	-0.415 (inactive)	-0.915 (inactive)	0.838 (inactive)	0.884 (inactive)	-0.967 (inactive)	-1.5 (inactive)	-0.306	-0.0918
COCCCNC(=O)[C@@]1(c2ccc([N+](=O)[O-])cc2)CC(=O)N(C(C)C)[C@@H]1c1ccc(CO)cc1	1.12	1.22	0.603	0.105	0.243	-0.0251	-0.612 (inactive)	-0.795	-1.28	0.985 (inactive)	0.145	-0.569 (inactive)	0.879 (inactive)	-0.499 (inactive)	0.0561 (inactive)	-0.203 (inactive)	0.0472 (inactive)	-0.0495 (inactive)	1.24	0.0223
Cc1ccc(N2C(=O)c3ccccc3[C@](C)(C(=O)NCc3ccccc3)[C@@H]2c2ccc(CO)cc2)nc1	0.868	0.483	0.197	-0.169	-1.46	0.191	-0.834 (inactive)	-0.494	1.46	-0.0526 (inactive)	-0.776	-0.878 (inactive)	1.13 (inactive)	1.07 (inactive)	0.882 (inactive)	0.741 (inactive)	0.349 (inactive)	0.329 (inactive)	0.994	-0.0326
COC(=O)C(CC#Cc1ccc2c(c1)[C@]1(C(=O)N2)[C@H](C(=O)Nc2nc3ccccc3s2)[C@H]2C(=O)O[C@H](c3ccccc3)[C@H](c3ccccc3)N2[C@@H]1c1ccc(OCCO)cc1)C(=O)OC	0.686	1.18	1.64	-0.82	-1.97	-3.2	1.59 (inactive)	-1	-0.693	0.0002 (inactive)	0.885	-0.0399 (inactive)	0.973 (inactive)	-3.07 (inactive)	3.52 (inactive)	-0.367 (inactive)	0.776 (inactive)	1.42 (inactive)	-2.38	-0.0391
C=CCC(OC(C)=O)[C@@H]1[C@@H](N(Cc2ccc(-c3cccc(C(F)(F)F)c3)o2)C(=O)c2cccc3ccccc23)c2cc(OCCCO)ccc2N1C(=O)Cc1ccc(OC)cc1 (stereo not given in full)	0.546	0.612	0.598	-1.16	-1.76	2.32	0.0601 (inactive)	-0.748	-0.0799	0.643 (inactive)	0.119	-1.8 (inactive)	0.0814 (inactive)	-0.349 (inactive)	-1.17 (inactive)	-0.0592 (inactive)	1.11 (inactive)	0.721 (inactive)	-0.189	-0.102
CO[C@H]1O[C@H](CO)[C@@H](OC(=O)Nc2cccc(F)c2)[C@H](OC(=O)Nc2ccccc2-c2ccccc2)[C@H]1OC(=O)Nc1ccccc1-c1ccccc1	-4.26	0.737	-4.76	-3.44	-4.3	0.0525	0.461 (inactive)	-0.936	-1.88	-6.1 (inactive)	-4.61	0.748 (inactive)	-5.86 (inactive)	0.791 (inactive)	1.16 (inactive)	1.03 (inactive)	-0.852 (inactive)	-0.516 (inactive)	-4.87	-0.0925
C=CCC(OC(C)=O)[C@@H]1[C@@H](N(Cc2cccc3ccccc23)C(=O)c2ccc(-c3ccccc3)cc2)c2cc(OCCCO)ccc2N1C(=O)c1ccc(-c2ccccc2)cc1 (stereo not given in full)	0.512	0.842	0.515	-0.484	0.294	0.78	-1.97 (inactive)	0.603	0.0821	0.654 (inactive)	-0.132	-0.166 (inactive)	0.116 (inactive)	-0.948 (inactive)	0.055 (inactive)	-0.929 (inactive)	-0.277 (inactive)	-0.228 (inactive)	0.0263	-0.114
COC(=O)[C@@]1(Cc2ccccc2CN=[N+]=[N-])N=C(c2ccc(OCCCO)cc2)O[C@H]1c1ccccc1CN=[N+]=[N-]	-3.82	0.522	-5.01	-3.56	-3.89	-0.86	-1.38 (inactive)	-1.07	-2.09	-2.82 (inactive)	-1.67	1.66 (inactive)	-4.85 (inactive)	2.46 (inactive)	2.8 (inactive)	2.88 (inactive)	1.53 (inactive)	-0.47 (inactive)	-4.32	-0.113
CCOC(=O)C1=CCC(c2ccccc2)N(S(=O)(=O)c2ccc([N+](=O)[O-])cc2)C1 (stereo not given)	-0.482	-1.19	-1.07	-0.259	0.0811	-1.73	-0.483 (inactive)	0.602	-1.37	0.217 (inactive)	0.21	1.36 (inactive)	-1.12 (inactive)	0.243 (inactive)	-0.0196 (inactive)	0.993 (inactive)	-0.495 (inactive)	0.0062 (inactive)	-0.927	-0.113
CN(C)C(=O)[C@@]1(CCC(=O)OC(C)(C)C)N=C(c2ccc(OCCCO)cc2)O[C@H]1c1ccccc1CN=[N+]=[N-]	-0.286	-0.607	0.423	-0.124	-0.389	0.628	-0.682 (inactive)	-1.18	-0.496	1.19 (inactive)	0.891	0.481 (inactive)	-1.19 (inactive)	-0.261 (inactive)	0.317 (inactive)	-0.0065 (inactive)	0.364 (inactive)	0.98 (inactive)	0.885	-0.0272
CCCNC(=O)[C@@]1(Sc2ccc(C)cc2)CC(=O)N(C(C)C)[C@@H]1c1ccc(CO)cc1I	0.505	0.49	-0.658	-2.65	-2.09	0.632	-0.769 (inactive)	-0.919	-1.02	-0.0866 (inactive)	-0.202	-1.18 (inactive)	-2.5 (inactive)	-0.5 (inactive)	0.0714 (inactive)	0.29 (inactive)	0.337 (inactive)	-0.202 (inactive)	-2.53	-0.039
